# PubChem BioAssay AID489017 (The Scripps Research Institute Molecular Screening Center, 2010)
# A number with no mark means an inactive call. The rule behind the calls is not given here.
# Test system: Phorbol Ester
# Experiment: off-target binding and CYP450 inhibition panel, profiling panel, selectivity assay for S1P4 antagonist project, biochemical, Ricerca HitProfilingScreen (AID 489017)
# Settings: Ricerca receptor/enzyme binding panel plus CYP450, at 10 µM, hits give high values
compound,measurement,value
CCc1cccc(CC)c1NC(=O)c1ccc(-c2cc(Cl)ccc2Cl)o1,inhibition,-12%
